KB-3-1 tox – kills parental KB-3-1 adenocarcinoma cells; AID 1347075; KB-3-1 viability, CellTiter-Glo ATP luminescence, 72 h; Potency, µM (series often up to 46.1 µM), actives largely listed as cytotoxic; hit rate 1.4% among 400,000; note: potency is the fitted concentration of half-maximal effect; % is set by controls: 0 for no effect and ±100 for the full control effect; nearly all actives have a fitted effect of over 60% in size
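Multi-concentration cytotoxicity screen in KB-3-1 cells grown in DMEM lacking phenol red with 10% FBS. After 72 h at 37 °C with compound, ATP-dependent luminescence was recorded.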
MCF10A rerep – inducers of DNA re-replication in MCF 10A breast cells. Potency, µM (doses to about 46.1 µM), for inactives: at the highest dose activity, positive = re-replication, actives largely listed as activators. hit rate 2.9% among 350,000. MCF 10A DNA re-replication, Hoechst nuclear intensity, 48 h. AID 624296; note: potency is the fitted concentration of half-maximal effect; % of control where 0% means no effect; nearly all actives have a fitted effect of over 50% in size
Giardia kill – Giardia lamblia killing; activity change, % at 7.66 µM, hits read low; Giardia lamblia trophozoite viability; AID 540267; hit rate 0.15% among 340,000; in the data active = activity change below about -80%; inconclusive = between about -30% and that limit;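 note: parasites exposed to compound for two days anaerobically before the ATP read; % is set by controls: 0 for no effect and ±100 for the full control effect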
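Each well holds 100 Giardia trophozoites and compound. After two days (48 hrs) at 37 deg C in anaerobic conditions, ATP is quantified by luminescence.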
SW480 rereplic – DNA re-replication induction in SW480 cells | SW480 DNA re-replication, Hoechst DNA content imaging, 48 h | hit rate 1.8% among 340,000 | Potency, µM (doses to about 46.1 µM), for inactives: at the top dose re-replication activation, hits mostly activators; note: potency is the fitted concentration of half-maximal effect; % of control where 0% means no effect; nearly all actives have a fitted effect of over 55% in size
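Hoechst fluorescence of nuclei (405 nm excitation, 500-530 nm emission) measured by plate-scanning imager after 48 hr compound exposure at 37 C; re-replication scored as increased number of nuclei with elevated intensity.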
KB-V1 cytotox – kills drug-selected multidrug resistant KB-V1 cells. KB-V1 MDR cells viability, CellTiter-Glo, 72 h. Potency, µM (doses to about 46.1 µM), actives largely listed as cytotoxic. hit rate 3.4% among 400,000; note: potency is the fitted concentration of half-maximal effect; % is set by controls: 0 for no effect and ±100 for the full control effect; nearly all actives have a fitted effect of over 60% in size
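Readout: CellTiter-Glo luminescence, 10 min after addition. Cells: KB-V1 MDR subline, 72 h at 37 degrees C with compound. Analysis: corrected, normalized data fitted to concentration-effect curves.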
S-ASM inh – blocks human secretory acid sphingomyelinase; P17405; hit rate 0.006% among 340,000; AID 504937; Potency, µM (highest dose often 57.5 µM), inactives show at the highest dose activity change, negative = inhibition, most hits filed as inhibitors; placental ASM, HMU-PC fluorogenic substrate, 60 min; note: potency is the fitted concentration of half-maximal effect
Target sequence (P17405 47-631 limits assumed): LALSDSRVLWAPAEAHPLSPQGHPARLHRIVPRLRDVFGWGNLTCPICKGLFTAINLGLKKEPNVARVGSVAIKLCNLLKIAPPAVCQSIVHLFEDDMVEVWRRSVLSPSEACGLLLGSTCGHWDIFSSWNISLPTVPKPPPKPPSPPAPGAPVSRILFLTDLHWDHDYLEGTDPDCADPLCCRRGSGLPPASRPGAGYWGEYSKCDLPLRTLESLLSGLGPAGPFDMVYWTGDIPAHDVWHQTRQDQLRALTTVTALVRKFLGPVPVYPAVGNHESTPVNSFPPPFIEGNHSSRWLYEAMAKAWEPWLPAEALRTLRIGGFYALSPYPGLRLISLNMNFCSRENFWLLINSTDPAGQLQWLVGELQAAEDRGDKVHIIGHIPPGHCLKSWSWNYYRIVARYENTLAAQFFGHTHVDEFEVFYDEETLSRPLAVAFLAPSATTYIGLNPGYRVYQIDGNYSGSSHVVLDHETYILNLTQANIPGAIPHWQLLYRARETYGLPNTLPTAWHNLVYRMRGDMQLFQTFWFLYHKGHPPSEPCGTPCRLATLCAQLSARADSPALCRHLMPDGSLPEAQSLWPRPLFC
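Human placenta-derived ASM preincubated with compound 10 min at room temperature, then reacted with 9 uM (final) fluorogenic HMU-PC substrate for 60 min at 37 C. Stop solution raises pH to 10; fluorescence read at Ex 386/Em 447 nm.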
An asterisk follows results filed as active; ! = repeats disagree. Most compounds without a hit are left out; they make up all but 6.9% or so of the library. Unless noted, calls come from the whole dose curve; as a rule, active = well fitted curve in the direction sought with a large enough effect; inconclusive = small, poorly fitted or top-dose-only effect, or another doubt; inactive = no such curve, though single readings can be large; an effect the other way counts as inactive or inconclusive.

O=C(NCCCN1CCOCC1)c1ccc(Sc2cccc(Cl)c2)c([N+](=O)[O-])c1 was read as KB-3-1 tox inconclusive, MCF10A rerep 20.2%, Giardia kill 8.5, SW480 rereplic -8.8%, KB-V1 cytotox 20.6µM* and S-ASM inh -7.4%.
`COC(=O)c1ccc(OCC2c3cc(OC)c(OC)cc3CCN2C(=O)Cc2ccccc2)cc1` (centres undefined) gave KB-3-1 tox inactive and KB-V1 cytotox inactive.
`COc1cc2c(cc1NC(=O)CSc1ccc(C)cc1)oc1ccccc12` gave KB-3-1 tox inactive, MCF10A rerep inconclusive, Giardia kill 0.0, SW480 rereplic 20.8%, KB-V1 cytotox inactive and S-ASM inh -2.6%.
Screening COc1ccccc1Cn1c(CCCO)nc2ccccc21 returned KB-3-1 tox inactive, MCF10A rerep 5.1%, Giardia kill 13.7, SW480 rereplic -3.1%, KB-V1 cytotox inconclusive and S-ASM inh 1.7%.
Screening CCN(CC)c1ccc(/C=N/NC(=O)c2cccc(S(=O)(=O)Nc3ccccc3OC)c2)cc1 returned KB-3-1 tox inactive, MCF10A rerep 16.4µM*, Giardia kill -3.0, SW480 rereplic 2.1%, KB-V1 cytotox inactive and S-ASM inh 20.3%.
For Cc1cc(C(=O)Nc2sc3c(c2C#N)CCC(C)C3)no1 (centres undefined) the results were KB-3-1 tox inconclusive, MCF10A rerep 9.2µM*, Giardia kill -20.2, SW480 rereplic inconclusive, KB-V1 cytotox 11.6µM* and S-ASM inh -2.4%.
For O=C(Nc1nc(-c2cccs2)cs1)c1ccc(Cl)cc1 the results were KB-3-1 tox inconclusive, MCF10A rerep inconclusive, Giardia kill -1.3, SW480 rereplic 0.5%, KB-V1 cytotox 20.6µM* and S-ASM inh -7.6%.
CCc1ccccc1NS(=O)(=O)c1ccc2[nH]cc(C(=O)NC3CCCC3)c(=O)c2c1 was read as KB-3-1 tox 14.6µM*!, MCF10A rerep inconclusive, Giardia kill 4.9, SW480 rereplic -244.7%, KB-V1 cytotox inconclusive and S-ASM inh -14.5%.
Screening CCOC(=O)c1ccc(NC(=O)Cn2cc(C(=O)c3ccc(Cl)cc3)c(=O)c3ccc(C)nc32)cc1 returned KB-3-1 tox inconclusive and KB-V1 cytotox inactive.
`CC1CC(C)CN(C(=O)C(NS(=O)(=O)c2ccc(Br)s2)c2ccccc2)C1` (centres undefined) gave KB-3-1 tox inactive, MCF10A rerep 16.4µM*, Giardia kill 4.5, SW480 rereplic -96.9%, KB-V1 cytotox inactive and S-ASM inh -6.1%.
COc1ccccc1NS(=O)(=O)c1cc(NC(=S)Nc2cc(C)cc(C)c2)ccc1Cl was read as KB-3-1 tox inconclusive, MCF10A rerep 5.5%, Giardia kill -14.7, SW480 rereplic 8.5%, KB-V1 cytotox 14.6µM* and S-ASM inh -3.7%.
O=C(Nc1ccc(F)c(Cl)c1)C1CCCN1S(=O)(=O)c1ccc(F)cc1 (centres undefined) was read as KB-3-1 tox inactive and KB-V1 cytotox inactive.
COc1ccc2cc(C(C)C(=O)NC3CCC(O)CC3)ccc2c1 (centres undefined) was read as KB-3-1 tox inactive, MCF10A rerep -1.5%, Giardia kill -12.4, SW480 rereplic 1.4%, KB-V1 cytotox inactive and S-ASM inh -0.7%.
Screening O=c1c2ccccc2c(=O)n(-c2ccccc2)n1CCCCBr returned KB-3-1 tox inactive, MCF10A rerep 7.31µM*, Giardia kill -1.9, SW480 rereplic -2.5%, KB-V1 cytotox inactive and S-ASM inh -4.9%.
`CCCOC(=O)c1cccc(Nc2nc(CCC)cc(=O)[nH]2)c1` gave KB-3-1 tox inconclusive and KB-V1 cytotox inactive.
For COc1ccc(CNC(=O)C(=O)Nc2ccc(OC)cc2OC)cc1 the results were KB-3-1 tox inconclusive and KB-V1 cytotox inactive.
